Results on one sequence are retold here after article PMC7862700, “An all-to-all approach to the identification of sequence-specific readers for epigenetic DNA modifications on cytosine”.

What all share (assay): DAPPL (digital affinity profiling via proximity ligation, sequencing); 10 mM Tris-HCl pH 7.5, 50 mM NaCl, 1 mM DTT, 4% glycerol, room temperature, 30 min; GST-TFs on glutathione beads, 16-mer random dsDNA library, 0.1% formaldehyde crosslink after washing; high values mean tight binding
In one experiment the target is T1, FLI1 (Homo sapiens, UniProt Q01543 1-452).
T1 sequence: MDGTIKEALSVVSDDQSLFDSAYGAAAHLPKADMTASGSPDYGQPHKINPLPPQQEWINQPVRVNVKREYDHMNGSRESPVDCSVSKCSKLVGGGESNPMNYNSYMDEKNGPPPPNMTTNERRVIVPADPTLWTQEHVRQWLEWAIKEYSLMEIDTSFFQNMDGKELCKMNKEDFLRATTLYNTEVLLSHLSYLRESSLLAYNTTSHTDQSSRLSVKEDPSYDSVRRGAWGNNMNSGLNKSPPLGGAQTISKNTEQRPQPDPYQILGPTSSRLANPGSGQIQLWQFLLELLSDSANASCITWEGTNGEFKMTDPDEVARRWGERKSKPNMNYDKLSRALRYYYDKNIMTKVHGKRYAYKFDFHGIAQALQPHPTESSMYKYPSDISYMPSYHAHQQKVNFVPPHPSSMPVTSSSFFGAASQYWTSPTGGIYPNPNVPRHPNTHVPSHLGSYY
The following applies: protein: recombinant; tags: N-terminal GST; dsDNA, one strand shown. A digest of the protocol: (§1)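 Binding signal is each hexamer's read frequency for a factor divided by its frequency in the tag-only sample. The factors were GST-fused human transcription factors from yeast, captured on glutathione beads, DNA-barcoded and pooled with that sample. Pools were incubated with 200 nmole of a random double-stranded 16-mer DNA library in Tris/NaCl/DTT/glycerol buffer at room temperature for 30 min, then washed, crosslinked with 0.1% formaldehyde, proximity-ligated with BsaI/T4 ligase (1 h, 37 °C), PCR-amplified and sequenced on an Illumina NextSeq500.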

The next experiment concerns the target T2, ELK1 (Homo sapiens, UniProt P19419 1-428).
T2 sequence: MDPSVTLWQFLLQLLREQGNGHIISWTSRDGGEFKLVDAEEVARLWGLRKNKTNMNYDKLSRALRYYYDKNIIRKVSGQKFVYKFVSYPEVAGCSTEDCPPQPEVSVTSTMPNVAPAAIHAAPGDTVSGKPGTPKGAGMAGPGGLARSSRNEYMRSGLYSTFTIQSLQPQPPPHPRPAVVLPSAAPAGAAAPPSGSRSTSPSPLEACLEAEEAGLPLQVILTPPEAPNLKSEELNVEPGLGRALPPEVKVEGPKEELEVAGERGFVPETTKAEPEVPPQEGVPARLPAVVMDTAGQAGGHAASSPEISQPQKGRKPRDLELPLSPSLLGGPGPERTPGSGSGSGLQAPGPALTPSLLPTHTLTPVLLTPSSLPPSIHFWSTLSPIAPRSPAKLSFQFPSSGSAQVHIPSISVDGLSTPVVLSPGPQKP
To be noted: protein: recombinant; tags: N-terminal GST; dsDNA, one strand shown. A digest of the protocol: as §1

The next experiment deals with T3, GABPA (Homo sapiens, UniProt Q06546 1-454).
T3 sequence: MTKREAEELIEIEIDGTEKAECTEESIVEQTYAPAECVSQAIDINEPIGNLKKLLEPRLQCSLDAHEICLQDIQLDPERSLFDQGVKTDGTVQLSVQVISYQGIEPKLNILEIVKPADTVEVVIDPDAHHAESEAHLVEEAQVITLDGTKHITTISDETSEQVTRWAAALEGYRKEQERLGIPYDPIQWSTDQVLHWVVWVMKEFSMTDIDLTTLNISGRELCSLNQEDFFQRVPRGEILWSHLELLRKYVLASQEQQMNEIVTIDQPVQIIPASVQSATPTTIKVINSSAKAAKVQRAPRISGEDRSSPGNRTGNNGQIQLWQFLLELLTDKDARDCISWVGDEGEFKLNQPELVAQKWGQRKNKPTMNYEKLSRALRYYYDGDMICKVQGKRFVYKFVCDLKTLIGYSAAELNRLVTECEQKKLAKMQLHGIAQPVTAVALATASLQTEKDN
The following applies: protein: recombinant; tags: N-terminal GST; dsDNA, one strand shown. A digest of the protocol: as §1

The target of the next experiment is T4, ERG (Homo sapiens, UniProt P11308 1-479).
T4 sequence: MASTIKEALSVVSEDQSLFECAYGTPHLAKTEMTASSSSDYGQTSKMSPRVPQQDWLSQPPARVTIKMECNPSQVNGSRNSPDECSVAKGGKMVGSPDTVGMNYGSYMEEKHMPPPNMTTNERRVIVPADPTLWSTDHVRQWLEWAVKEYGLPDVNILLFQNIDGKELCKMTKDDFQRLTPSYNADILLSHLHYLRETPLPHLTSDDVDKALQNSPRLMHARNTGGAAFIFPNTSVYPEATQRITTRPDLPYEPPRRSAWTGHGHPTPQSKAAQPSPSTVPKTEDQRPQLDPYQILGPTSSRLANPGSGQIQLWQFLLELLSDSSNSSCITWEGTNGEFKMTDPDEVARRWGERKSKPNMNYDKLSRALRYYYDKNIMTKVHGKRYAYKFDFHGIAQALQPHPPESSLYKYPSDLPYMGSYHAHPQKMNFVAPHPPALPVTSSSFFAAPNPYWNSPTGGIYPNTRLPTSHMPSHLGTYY
To be noted: protein: recombinant; tags: N-terminal GST; dsDNA, one strand shown. A digest of the protocol: as §1

For another experiment, the target named is ELF1 (Homo sapiens, UniProt P32519 1-619). To be noted: protein: recombinant; tags: N-terminal GST; dsDNA, one strand shown. The method, boiled down:
as §1

In another experiment the target is T5, EHF (Homo sapiens, UniProt Q9NZC4 1-300).
T5 sequence: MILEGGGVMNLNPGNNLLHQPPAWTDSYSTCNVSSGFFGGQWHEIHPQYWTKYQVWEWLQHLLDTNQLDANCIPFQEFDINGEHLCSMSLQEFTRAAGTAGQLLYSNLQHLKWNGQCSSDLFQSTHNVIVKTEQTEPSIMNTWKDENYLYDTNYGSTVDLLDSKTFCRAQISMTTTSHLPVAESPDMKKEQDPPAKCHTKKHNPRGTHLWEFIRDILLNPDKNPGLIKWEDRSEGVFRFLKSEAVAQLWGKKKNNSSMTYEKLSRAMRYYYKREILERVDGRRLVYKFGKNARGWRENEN
The following applies: protein: recombinant; tags: N-terminal GST; dsDNA, one strand shown. The method, boiled down: as §1

A further experiment concerns the target SPI1 (Homo sapiens, UniProt P17947 1-270). To be noted: protein: recombinant; tags: N-terminal GST; dsDNA, one strand shown. A digest of the protocol:
as §1

In another experiment the target is SPIB (Homo sapiens, UniProt Q01892 1-262). The following applies: protein: recombinant; tags: N-terminal GST; dsDNA, one strand shown. The method, boiled down:
as §1

Another experiment deals with T6, ELK3 (Homo sapiens, UniProt P41970 1-407).
T6 sequence: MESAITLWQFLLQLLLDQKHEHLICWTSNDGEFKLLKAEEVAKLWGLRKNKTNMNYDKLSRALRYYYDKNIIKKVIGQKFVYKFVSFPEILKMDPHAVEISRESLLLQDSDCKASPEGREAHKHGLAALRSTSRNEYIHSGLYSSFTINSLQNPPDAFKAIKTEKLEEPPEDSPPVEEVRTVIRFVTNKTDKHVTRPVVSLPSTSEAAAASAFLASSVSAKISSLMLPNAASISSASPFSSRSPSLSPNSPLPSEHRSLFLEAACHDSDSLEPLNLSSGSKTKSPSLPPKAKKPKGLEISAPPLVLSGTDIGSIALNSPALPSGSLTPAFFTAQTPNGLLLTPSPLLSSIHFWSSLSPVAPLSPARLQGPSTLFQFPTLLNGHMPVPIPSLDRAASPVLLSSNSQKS
The following applies: protein: recombinant; tags: N-terminal GST; dsDNA, one strand shown. A digest of the protocol: as §1

Another experiment has as its target T7, FEV (Homo sapiens, UniProt Q99581 1-238).
T7 sequence: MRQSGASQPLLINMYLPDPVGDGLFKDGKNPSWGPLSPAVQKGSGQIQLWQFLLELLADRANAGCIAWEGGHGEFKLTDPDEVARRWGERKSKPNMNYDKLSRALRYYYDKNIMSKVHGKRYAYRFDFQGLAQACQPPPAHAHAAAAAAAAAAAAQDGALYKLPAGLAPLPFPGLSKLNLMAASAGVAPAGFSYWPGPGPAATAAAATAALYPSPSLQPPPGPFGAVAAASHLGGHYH
The following applies: protein: recombinant; tags: N-terminal GST; dsDNA, one strand shown. The method, boiled down: as §1

A further experiment has as its target ETV5 (Homo sapiens, UniProt P41161 1-510). The following applies: protein: recombinant; tags: N-terminal GST; dsDNA, one strand shown. The method, boiled down: as §1
The target in another experiment is HSF1 (Homo sapiens, UniProt Q00613 1-529). To be noted: protein: recombinant; tags: N-terminal GST; chain copies: 3; dsDNA, one strand shown. A digest of the protocol:
as §1

For the next experiment, the target named is T8, SPIC (Homo sapiens, UniProt Q8N5J4 1-248).
T8 sequence: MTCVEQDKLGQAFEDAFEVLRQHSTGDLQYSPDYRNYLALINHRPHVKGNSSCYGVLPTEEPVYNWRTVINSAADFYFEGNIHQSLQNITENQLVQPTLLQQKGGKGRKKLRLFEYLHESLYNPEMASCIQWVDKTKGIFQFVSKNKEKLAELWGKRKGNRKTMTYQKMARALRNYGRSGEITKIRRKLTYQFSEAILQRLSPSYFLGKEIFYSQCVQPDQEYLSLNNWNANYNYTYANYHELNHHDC
To be noted: protein: recombinant; tags: N-terminal GST; dsDNA, one strand shown. A digest of the protocol: as §1

The next experiment concerns the target ELF4 (Homo sapiens, UniProt Q99607 1-663). The following applies: protein: recombinant; tags: N-terminal GST; dsDNA, one strand shown. A digest of the protocol:
as §1

A further experiment concerns the target T9, ELK4 (Homo sapiens, UniProt P28324-2 1-405).
T9 sequence: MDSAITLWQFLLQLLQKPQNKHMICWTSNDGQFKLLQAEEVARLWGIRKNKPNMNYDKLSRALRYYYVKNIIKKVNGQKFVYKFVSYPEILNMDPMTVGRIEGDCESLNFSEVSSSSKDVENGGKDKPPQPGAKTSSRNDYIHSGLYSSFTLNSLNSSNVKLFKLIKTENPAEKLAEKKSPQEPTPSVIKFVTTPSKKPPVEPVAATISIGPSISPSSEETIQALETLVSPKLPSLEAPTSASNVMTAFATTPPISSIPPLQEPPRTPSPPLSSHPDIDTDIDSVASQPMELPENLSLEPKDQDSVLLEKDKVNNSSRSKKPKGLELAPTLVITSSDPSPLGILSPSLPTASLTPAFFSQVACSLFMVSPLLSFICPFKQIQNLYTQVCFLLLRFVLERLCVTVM
The following applies: protein: recombinant; tags: N-terminal GST; dsDNA, one strand shown. The method, boiled down:
as §1

A further experiment deals with T10, ETV2 (Homo sapiens, UniProt O00321 1-342).
T10 sequence: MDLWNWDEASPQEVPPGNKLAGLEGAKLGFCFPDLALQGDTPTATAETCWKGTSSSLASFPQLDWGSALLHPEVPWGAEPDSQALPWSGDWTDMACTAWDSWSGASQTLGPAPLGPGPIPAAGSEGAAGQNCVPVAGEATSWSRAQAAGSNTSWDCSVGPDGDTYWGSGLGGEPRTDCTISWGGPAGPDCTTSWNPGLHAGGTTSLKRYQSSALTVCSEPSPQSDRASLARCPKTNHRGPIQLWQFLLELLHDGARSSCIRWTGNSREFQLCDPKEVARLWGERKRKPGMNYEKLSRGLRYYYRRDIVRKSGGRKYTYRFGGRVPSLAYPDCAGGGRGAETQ
The following applies: protein: recombinant; tags: N-terminal GST; dsDNA, one strand shown. A digest of the protocol:
as §1

The target in another experiment is T11, ELF3 (Homo sapiens, UniProt P78545 1-371).
T11 sequence: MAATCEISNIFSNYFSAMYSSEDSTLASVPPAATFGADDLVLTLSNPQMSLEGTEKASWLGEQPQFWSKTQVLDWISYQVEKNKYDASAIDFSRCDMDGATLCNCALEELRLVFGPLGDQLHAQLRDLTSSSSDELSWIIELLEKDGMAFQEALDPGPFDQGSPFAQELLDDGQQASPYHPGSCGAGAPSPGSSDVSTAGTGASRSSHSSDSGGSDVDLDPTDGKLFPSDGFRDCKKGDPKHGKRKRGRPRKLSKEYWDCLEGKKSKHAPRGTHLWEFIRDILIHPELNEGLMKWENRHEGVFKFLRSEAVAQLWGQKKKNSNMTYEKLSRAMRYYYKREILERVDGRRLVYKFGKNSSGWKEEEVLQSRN
The following applies: protein: recombinant; tags: N-terminal GST; dsDNA, one strand shown. The method, boiled down: as §1

The target in another experiment is CRX (Homo sapiens, UniProt O43186 1-299). To be noted: protein: recombinant; tags: N-terminal GST; dsDNA, one strand shown. A digest of the protocol:
as §1

For a further experiment, the target named is ETV1 (Homo sapiens, UniProt P50549 1-477). To be noted: protein: recombinant; tags: N-terminal GST; dsDNA, one strand shown. A digest of the protocol:
as §1

ETV5, sequence (P41161 whole entry): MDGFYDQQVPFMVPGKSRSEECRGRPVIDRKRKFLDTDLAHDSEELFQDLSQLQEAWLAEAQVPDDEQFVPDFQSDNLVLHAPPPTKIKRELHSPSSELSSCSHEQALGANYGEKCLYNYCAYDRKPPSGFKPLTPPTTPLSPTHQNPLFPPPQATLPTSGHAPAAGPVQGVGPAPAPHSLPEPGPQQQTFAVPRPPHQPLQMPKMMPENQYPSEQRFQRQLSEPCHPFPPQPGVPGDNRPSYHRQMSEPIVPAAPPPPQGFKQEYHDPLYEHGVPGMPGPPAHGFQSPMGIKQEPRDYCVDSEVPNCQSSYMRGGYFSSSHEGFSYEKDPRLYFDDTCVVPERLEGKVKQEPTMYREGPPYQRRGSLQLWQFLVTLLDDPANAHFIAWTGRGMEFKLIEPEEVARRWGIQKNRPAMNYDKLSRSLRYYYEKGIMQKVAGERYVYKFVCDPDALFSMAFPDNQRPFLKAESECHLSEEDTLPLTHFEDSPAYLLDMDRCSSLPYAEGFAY
CRX, sequence (O43186 whole entry): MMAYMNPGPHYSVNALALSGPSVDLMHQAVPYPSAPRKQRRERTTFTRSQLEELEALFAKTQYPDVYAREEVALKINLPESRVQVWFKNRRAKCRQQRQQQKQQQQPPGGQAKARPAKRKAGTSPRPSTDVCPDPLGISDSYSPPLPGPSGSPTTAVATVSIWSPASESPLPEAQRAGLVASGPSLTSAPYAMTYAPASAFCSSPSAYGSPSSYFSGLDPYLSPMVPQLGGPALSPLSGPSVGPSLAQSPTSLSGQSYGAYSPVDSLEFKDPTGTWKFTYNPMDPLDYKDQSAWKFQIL
SPIB, sequence (Q01892 whole entry): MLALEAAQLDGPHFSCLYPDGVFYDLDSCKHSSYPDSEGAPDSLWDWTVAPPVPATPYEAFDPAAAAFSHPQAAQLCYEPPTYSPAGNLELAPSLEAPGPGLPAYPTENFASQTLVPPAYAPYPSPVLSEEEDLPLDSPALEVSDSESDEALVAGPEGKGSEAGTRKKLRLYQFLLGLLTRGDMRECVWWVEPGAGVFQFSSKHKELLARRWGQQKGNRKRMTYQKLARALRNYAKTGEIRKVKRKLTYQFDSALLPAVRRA
ELF1, sequence (P32519 whole entry): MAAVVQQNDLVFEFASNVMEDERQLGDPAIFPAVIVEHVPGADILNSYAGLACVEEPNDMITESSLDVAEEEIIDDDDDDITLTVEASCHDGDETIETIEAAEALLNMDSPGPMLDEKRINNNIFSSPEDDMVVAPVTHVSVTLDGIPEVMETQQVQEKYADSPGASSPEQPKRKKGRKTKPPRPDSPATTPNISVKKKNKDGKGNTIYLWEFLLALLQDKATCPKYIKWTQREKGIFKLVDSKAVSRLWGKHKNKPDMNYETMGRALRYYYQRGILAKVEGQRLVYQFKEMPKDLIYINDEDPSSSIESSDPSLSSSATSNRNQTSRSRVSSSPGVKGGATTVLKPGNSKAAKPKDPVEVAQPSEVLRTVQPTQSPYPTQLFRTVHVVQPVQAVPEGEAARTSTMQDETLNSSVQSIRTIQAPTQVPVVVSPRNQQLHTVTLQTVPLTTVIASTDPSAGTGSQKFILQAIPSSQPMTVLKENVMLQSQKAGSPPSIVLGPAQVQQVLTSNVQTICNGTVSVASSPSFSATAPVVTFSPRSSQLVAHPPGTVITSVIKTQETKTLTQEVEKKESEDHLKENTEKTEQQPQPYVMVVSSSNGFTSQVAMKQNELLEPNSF
ELF4, sequence (Q99607 whole entry): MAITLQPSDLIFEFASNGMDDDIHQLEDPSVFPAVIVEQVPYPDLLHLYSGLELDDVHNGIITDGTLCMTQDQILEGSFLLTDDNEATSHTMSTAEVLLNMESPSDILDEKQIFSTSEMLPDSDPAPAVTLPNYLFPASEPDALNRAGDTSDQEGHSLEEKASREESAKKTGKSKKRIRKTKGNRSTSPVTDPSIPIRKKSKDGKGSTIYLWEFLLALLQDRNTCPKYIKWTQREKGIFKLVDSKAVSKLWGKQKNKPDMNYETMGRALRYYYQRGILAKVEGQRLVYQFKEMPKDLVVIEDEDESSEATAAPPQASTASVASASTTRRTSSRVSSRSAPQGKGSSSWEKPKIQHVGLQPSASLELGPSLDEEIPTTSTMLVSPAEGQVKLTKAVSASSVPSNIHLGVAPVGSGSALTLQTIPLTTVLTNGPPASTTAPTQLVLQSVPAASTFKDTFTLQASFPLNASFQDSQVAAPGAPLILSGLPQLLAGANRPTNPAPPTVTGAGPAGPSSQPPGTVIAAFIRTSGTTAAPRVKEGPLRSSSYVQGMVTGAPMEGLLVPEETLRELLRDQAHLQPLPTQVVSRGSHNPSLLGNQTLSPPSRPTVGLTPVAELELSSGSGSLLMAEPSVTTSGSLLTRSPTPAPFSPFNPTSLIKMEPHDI
HSF1, sequence (Q00613 whole entry): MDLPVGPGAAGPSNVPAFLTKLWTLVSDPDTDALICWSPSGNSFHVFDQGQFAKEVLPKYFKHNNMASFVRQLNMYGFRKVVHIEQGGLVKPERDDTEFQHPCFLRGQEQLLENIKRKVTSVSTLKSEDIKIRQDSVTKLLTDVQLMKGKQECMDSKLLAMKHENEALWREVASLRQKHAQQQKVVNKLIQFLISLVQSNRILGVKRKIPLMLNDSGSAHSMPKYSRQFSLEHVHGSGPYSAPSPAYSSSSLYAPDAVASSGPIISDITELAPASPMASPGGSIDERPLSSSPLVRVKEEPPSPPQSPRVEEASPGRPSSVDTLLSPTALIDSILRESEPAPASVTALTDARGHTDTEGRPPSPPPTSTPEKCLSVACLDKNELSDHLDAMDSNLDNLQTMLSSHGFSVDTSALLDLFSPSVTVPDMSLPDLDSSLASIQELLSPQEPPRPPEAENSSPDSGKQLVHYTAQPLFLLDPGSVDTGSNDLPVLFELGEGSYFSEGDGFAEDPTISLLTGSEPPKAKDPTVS
ETV1, sequence (P50549 whole entry): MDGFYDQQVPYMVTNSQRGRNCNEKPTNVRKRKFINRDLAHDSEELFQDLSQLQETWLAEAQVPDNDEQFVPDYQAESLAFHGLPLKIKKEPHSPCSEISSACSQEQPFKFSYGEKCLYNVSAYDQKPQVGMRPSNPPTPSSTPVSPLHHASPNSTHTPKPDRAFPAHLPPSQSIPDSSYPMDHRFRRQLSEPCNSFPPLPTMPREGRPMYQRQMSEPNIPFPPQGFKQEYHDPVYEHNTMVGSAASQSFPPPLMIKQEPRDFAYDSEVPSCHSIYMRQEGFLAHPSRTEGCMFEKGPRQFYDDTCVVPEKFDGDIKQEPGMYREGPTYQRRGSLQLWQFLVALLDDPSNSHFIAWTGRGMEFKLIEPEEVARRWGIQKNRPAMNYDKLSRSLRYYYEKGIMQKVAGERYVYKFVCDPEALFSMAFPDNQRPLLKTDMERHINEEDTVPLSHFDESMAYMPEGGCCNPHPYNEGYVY

Take TACATC: the binding signal was 1.63 fold enrichment (6-mer frequency, TF over GST control) with FLI1; 1.67 fold enrichment (6-mer frequency, TF over GST control) in the experiment with ELK1; 1.51 fold enrichment (6-mer frequency, TF over GST control) in the experiment with GABPA; 1.65 fold enrichment (6-mer frequency, TF over GST control) with ERG; 1.53 fold enrichment (6-mer frequency, TF over GST control) with ELF1; 1.6 fold enrichment (6-mer frequency, TF over GST control) in the experiment with EHF. The binding signal in the experiment with SPI1 is 1.57 fold enrichment (6-mer frequency, TF over GST control); with SPIB it was 1.65 fold enrichment (6-mer frequency, TF over GST control); with ELK3 it was 1.74 fold enrichment (6-mer frequency, TF over GST control); in the experiment with FEV, 1.77 fold enrichment (6-mer frequency, TF over GST control); in the experiment with ETV5, 1.63 fold enrichment (6-mer frequency, TF over GST control); with HSF1, 1.09 fold enrichment (6-mer frequency, TF over GST control). For the same sequence, the binding signal with SPIC was 1.61 fold enrichment (6-mer frequency, TF over GST control); with ELF4 it was 1.56 fold enrichment (6-mer frequency, TF over GST control); in the experiment with ELK4 it was 1.53 fold enrichment (6-mer frequency, TF over GST control); with ETV2, 1.65 fold enrichment (6-mer frequency, TF over GST control); with ELF3 it was 1.48 fold enrichment (6-mer frequency, TF over GST control); with CRX, 1.17 fold enrichment (6-mer frequency, TF over GST control). The binding signal with ETV1 was 1.64 fold enrichment (6-mer frequency, TF over GST control).
